This is an account of results in PubChem BioAssay (NCATS).

Results filed as inconclusive are left out. A number with no mark means an inactive call. Activity calls are given as the source filed them. The call rests on the fitted dose curve; in most records, active means well fitted cell-killing curve with a large enough effect; inconclusive means small, poorly fitted or top-dose-only effect, or effect the other way; inactive means no such curve, though single readings can be large or run the other way.

Assay [1] in a line: Viability qHTS for spleen associated tyrosine kinase inhibitor (SYKi) naive MV4-11 cells (AID 1963823). Further: nearly all actives have a fitted effect of over 40% in size. In short, it runs like this: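 qHTS, SYK inhibitor-naive MV4-11; 500 cells/well; 72 hr compound exposure, 37 C; CellTiter-Glo added, 10 min RT; luminescence read.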
A general note: Quantitative high-throughput screening tests each substance at several concentrations.

A short description of assay [2]: Viability qHTS for spleen associated tyrosine kinase inhibitor (SYKi) drug resistant MV4-11 cells (AID 1963824). Further: nearly all actives have a fitted effect of over 35% in size. In short, it runs like this:
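SYK-inhibitor-resistant MV4-11 AML cells were seeded at 500 per well onto compound and cultured 72 hours (37 °C, 5% CO2). CellTiter-Glo was then added, and after 10 min at room temperature, luminescence gave viability.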
Potency means the concentration at half of the fitted maximal effect.

As to `Cc1cc(O)cc(Oc2cc(C)c(C(=O)O)c(O)c2)c1`, the Potency entry in assay [1] and in assay [2] was “inactive” in each case.

Regarding `COc1cc([C@@H]2Oc3c(OC)cc(CCCO)cc3[C@@H]2CO[C@@H]2O[C@H](CO)[C@@H](O)[C@H](O)[C@H]2O)ccc1O`, the Potency entry in assay [1] and in assay [2] was “inactive” in each case.

With `C[C@@]1(O)[C@H](O)[C@@H](CO)O[C@H]1n1cnc2c(=O)[nH]c(N)nc21`, the Potency entry in assay [1] and in assay [2] was “inactive” throughout.

For the molecule `CC(C)=CCC[C@](C)(O[C@@H]1O[C@H](CO)[C@@H](O)[C@H](O)[C@H]1O)[C@H]1CC[C@]2(C)[C@@H]1[C@H](O)CC1[C@@]3(C)CC[C@H](O)C(C)(C)C3[C@@H](O[C@@H]3O[C@H](CO)[C@@H](O)[C@H](O)[C@H]3O[C@@H]3O[C@@H](C)[C@H](O)[C@@H](O)[C@H]3O)C[C@]12C` (some centres undefined), the viability (% of control) in assay [1] was 90.7% [at 9.25 µM]. Further, the viability, % of control in assay [2] was 105% [at 9.25 µM].

As for `C=C1C(=O)OC2CC3(C)C(O)C(=O)C=C(C)C3CC12` (centres undefined), the Potency in assay [1] is 23100 nM (active); in assay [2], 7310 nM (active).

As to `CC(=O)NC1=NN(C(C)=O)C(C)(c2ccccc2)S1` (centres undefined), the results for the Potency in assay [1] and in assay [2] were 1840 nM (active) and 2590 nM (active), respectively.

As for `C=C1CCC2C(OC(=O)C2(O)COC(C)=O)C2C(=C)C(O)CC12` (centres undefined), the Potency result in assay [1] and in assay [2] was “inactive” each time.

As for `CC(=O)OC1C(O)CC(O[C@@H]2O[C@H](CO)[C@@H](O)[C@H](O)[C@H]2O)C2CCC3C(=O)OC(c4ccoc4)CC3(C)C21` (some centres undefined), the Potency entry in assay [1] and in assay [2] was “inactive” each time.

As for `C=C(C(=O)OC)C1C(O)CC2(C)C(O)CCC(=O)C2C1O` (centres undefined), the Potency entry in assay [1] and in assay [2] was “inactive” each time.

Consider `COc1cc(/C=C/C(=O)O[C@H]2[C@@H]3C=CO[C@@H](O[C@@H]4O[C@H](CO)[C@@H](O)[C@H](O)[C@H]4O)[C@@H]3[C@@]3(CO)O[C@@H]23)ccc1O`, for which the Potency entry in assay [1] and in assay [2] was “inactive” in each case.

As to `C[C@@H]1CCC2C(C)(C)[C@H](O)CC[C@]2(C)[C@@]12Cc1c(O)cc3c(c1O2)CNC3=O` (some centres undefined), the Potency result in assay [1] and in assay [2] was “inactive” in each case.

As for `O=C(O)/C=C/c1ccc(O[C@@H]2O[C@H](CO)[C@@H](O)[C@H](O)[C@H]2O)cc1`, the Potency result in assay [1] and in assay [2] was “inactive” in each case.

For `C[S+](CC[C@H](N)C(=O)[O-])C[C@H]1O[C@@H](n2cnc3c(N)ncnc32)[C@H](O)[C@@H]1O` (some centres undefined), the Potency result in assay [1] and in assay [2] was “inactive” each time.

Regarding `CO[C@H]1[C@@H](O)[C@H](O[C@H]2CC[C@@]3(C)C(CCC4C3CC[C@]35COC6(COC(=O)C6)C3CCC45O)C2)O[C@@H](C)[C@@H]1OC1OC(CO)C(OC2OC(CO)C(O)C(O)C2O)C(O)C1O` (some centres undefined), the Potency in assay [1] is 1230 nM (active); in assay [2] it was 1100 nM (active).

Regarding `O=C(CCCCCCC(=O)Nc1ccc(C2OC(CSc3nc(-c4ccccc4)c(-c4ccccc4)o3)CC(c3ccc(CO)cc3)O2)cc1)NO` (centres undefined), the Potency was 7310 nM (active) in assay [1] and 9200 nM (active) in assay [2].

For the molecule `C=CC(C)(O)CC/C=C(\C)C(=O)OC1C(O)C(CO)OC(OC(=O)C23CCC(C)(C)CC2C2=CCC4C5(C)CCC(OC6OC(COC7OCC(OC(C)=O)C(O)C7OC7OC(COC(C)=O)C(O)C(O)C7OC(C)=O)C(O)C(O)C6OC6OCC(O)C(O)C6O)C(C)(C)C5CCC4(C)C2(C)C(O)C3O)C1OC1OCC(OC2OCC(O)C(OC3OCC(O)C(O)C3O)C2O)C(O)C1O` (centres undefined), the Potency is 631 nM (active) in assay [1] and 1780 nM (active) in assay [2].

Turning to `C=C[C@H]1[C@H](O[C@@H]2O[C@H](CO[C@@H]3OC[C@](O)(CO)[C@H]3O)[C@@H](O)[C@H](O)[C@H]2O)OC=C2C(=O)OCC[C@H]21`, the Potency entry in assay [1] and in assay [2] was “inactive” in each case.

In the case of `C=C1CC2OC(=O)C(=C)C2C(OC(=O)/C(C)=C\C)CC2(C)OC1=CC2=O` (centres undefined), the Potency in assay [1] and in assay [2] was 453 nM (active) throughout.

For the molecule `CC1=C(C(=O)O)/C(=C/CO[C@@H]2O[C@H](COC(=O)/C=C/c3ccc(O)cc3)[C@@H](O)[C@H](O)[C@H]2O)C(O)C1` (some centres undefined), the Potency entry in assay [1] and in assay [2] was “inactive” in each case.

On to `OC[C@H]1O[C@@H](O[C@H]2[C@H](O)[C@@H](CO)O[C@@H](OCc3ccccc3)[C@@H]2O[C@@H]2OC[C@](O)(CO)[C@H]2O)[C@H](O)[C@@H](O)[C@@H]1O`, for which the Potency entry in assay [1] and in assay [2] was “inactive” throughout.

Turning to `CN(C)c1ccc(Nc2c3ccc(NC(=O)CCN4CCCC4)cc3nc3cc(NC(=O)CCN4CCCC4)ccc23)cc1`, the Potency was 5170 nM (active) in assay [1] and 4110 nM (active) in assay [2].

For `CC1(C)CC[C@]2(C(=O)O[C@@H]3O[C@H](CO)[C@@H](O)[C@H](O)[C@H]3O)CC[C@]3(C)C(=CCC4[C@@]5(C)CC[C@H](O[C@@H]6O[C@H](C(=O)O)[C@@H](O)[C@H](O[C@@H]7O[C@H](CO)[C@H](O)[C@H](O)[C@H]7O)[C@H]6O)C(C)(C)C5CC[C@]43C)C2C1` (some centres undefined), in assay [1], the viability (% of control) is 81.1% [at 9.25 µM]. Moreover, in assay [2], the viability, % of control was 106% [at 9.25 µM].
